# In PubChem BioAssay (EPA / NIEHS):
# Results filed as inconclusive are left out. Active and inactive are the calls of the source. Rule for the calls, unless noted: active = hit-call score of the fitted dose curve at least 0.9, where 1 is the maximum; inactive = score below 0.9.
# Legend:
# [1] = ATG_NFI_CIS: Attagene CIS-FACTORIAL HepG2 Assay for human Nuclear Factor I (NFI) (AID 2282989); conditions: HepG2 cis-regulatory reporter, NFI response element transcription; actives raise or lower the signal
# In short: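 Reporter transcription driven by endogenous transcription factors in HepG2 cells; 24 h treatment. Quantitation by labelled RT-PCR fragments on capillary electrophoresis, gain- or loss-of-signal relative to DMSO.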
# [2] = target: Myc proto-oncogene protein (Homo sapiens) (UniProt P01106); assay: ATG_Myc_CIS: Attagene CIS-FACTORIAL HepG2 Assay for human Myelocytomatosis (Myc) Proto-Oncogene Transcription Factor (AID 2282990); conditions: HepG2, Attagene cis-reporter transcription factor activity; actives raise or lower the signal
# Sequence of Myc proto-oncogene protein (Homo sapiens) (P01106 whole entry, looked up): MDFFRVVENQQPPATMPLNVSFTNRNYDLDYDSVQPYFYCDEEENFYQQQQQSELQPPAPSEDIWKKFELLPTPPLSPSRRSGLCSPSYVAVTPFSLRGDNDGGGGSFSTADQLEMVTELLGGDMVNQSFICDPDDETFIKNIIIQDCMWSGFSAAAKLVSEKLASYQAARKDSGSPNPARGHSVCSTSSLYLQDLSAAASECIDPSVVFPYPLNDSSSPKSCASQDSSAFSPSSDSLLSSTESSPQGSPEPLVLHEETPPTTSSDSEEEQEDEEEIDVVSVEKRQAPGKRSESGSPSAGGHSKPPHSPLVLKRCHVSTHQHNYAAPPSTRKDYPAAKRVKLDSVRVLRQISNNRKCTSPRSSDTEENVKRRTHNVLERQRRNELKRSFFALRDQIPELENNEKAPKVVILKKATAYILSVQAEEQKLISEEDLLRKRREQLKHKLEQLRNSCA
# In short: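 Transiently transfected HepG2 cells bearing cis-promoter reporter units for endogenous transcription factors; 24 h exposure. Reporter mRNA measured by RT-PCR, 6-FAM primer extension, HpaI cut and capillary electrophoresis; bidirectional fit relative to DMSO.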
# [3] = ATG_NF_kB_CIS: Attagene CIS-FACTORIAL HepG2 Assay for human Nuclear Factor Kappa B (NF-kB) (AID 2282991); conditions: HepG2 Attagene cis-factorial NF-kB reporter mRNA; actives raise or lower the signal
# In short: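 Endogenous transcription factor activity in HepG2 was captured via cis-regulated reporter constructs; after 24 h dosing, reporter mRNA was reverse-transcribed, amplified, fluorescently labelled and sized by capillary electrophoresis, with activity fitted bidirectionally relative to DMSO.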
# [4] = ATG_NRF2_ARE_CIS: Attagene CIS-FACTORIAL HepG2 Assay for human Nuclear Factor Erythroid 2 Related Factor 2 (NFR2) response to Antioxidant Response Elements (ARE) (AID 2282992); conditions: HepG2 Attagene ARE/NRF2 reporter, transcription factor activity; actives raise or lower the signal
# In short: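 Endogenous transcription factor activity read out as reporter transcript levels (RT-PCR plus capillary electrophoresis, fluorescence) in transiently transfected HepG2 cells. Measured at 24 h after dosing; gain or loss of signal fitted versus DMSO.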
# [5] = ATG_Oct_MLP_CIS: Attagene CIS-FACTORIAL HepG2 Assay for human Octamer-Binding Transcription Factor (Oct) (AID 2282993); conditions: HepG2 Attagene cis-factorial Oct reporter, mRNA; actives raise or lower the signal
# In short: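 Transfected HepG2 cells, 24 h treatment. Reporter mRNA quantified by RT-PCR–capillary electrophoresis; bidirectional fitting against DMSO.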
# [6] = target: Cellular tumor antigen p53 (Homo sapiens) (UniProt P04637); assay: ATG_p53_CIS: Attagene CIS-FACTORIAL HepG2 Assay for human p53 Transcription Factor (AID 2282994); conditions: HepG2 p53 cis-element reporter, Attagene mRNA; actives raise or lower the signal
# Sequence of Cellular tumor antigen p53 (Homo sapiens) (P04637 whole entry, looked up): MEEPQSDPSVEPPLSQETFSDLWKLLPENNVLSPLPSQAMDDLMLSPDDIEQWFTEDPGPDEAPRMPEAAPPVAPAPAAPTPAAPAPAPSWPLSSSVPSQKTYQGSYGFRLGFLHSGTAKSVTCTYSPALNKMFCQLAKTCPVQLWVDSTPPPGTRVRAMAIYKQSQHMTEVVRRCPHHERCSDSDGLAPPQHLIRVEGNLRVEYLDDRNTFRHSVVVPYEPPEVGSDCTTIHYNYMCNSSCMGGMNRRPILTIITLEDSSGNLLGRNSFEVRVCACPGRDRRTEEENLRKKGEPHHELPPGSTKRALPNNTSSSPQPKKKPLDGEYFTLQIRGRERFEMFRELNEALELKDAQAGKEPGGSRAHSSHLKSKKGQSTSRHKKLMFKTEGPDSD
# In short: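 Endogenous p53 activity read in transiently transfected HepG2 from a cis-element-driven reporter transcript after 24 h exposure. RNA reverse-transcribed, PCR-amplified, fluorescently labelled and sized by capillary electrophoresis; gain or loss fitted against DMSO baseline.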
# [7] = target: human Peroxisome Proliferator-activated Receptor delta (PPARd), PPARD (gene 5467) (UniProt Q03181); assay: ATG_PPARd_TRANS: Attagene TRANS-FACTORIAL HepG2 Assay for human Peroxisome Proliferator-activated Receptor delta (PPARd) (AID 2283002; active = hit-call score of the fitted dose curve at least 0.9, where 1 is the maximum)
# Sequence of human Peroxisome Proliferator-activated Receptor delta (PPARd), PPARD (gene 5467) (Q03181 whole entry, looked up, the tested form may be a part): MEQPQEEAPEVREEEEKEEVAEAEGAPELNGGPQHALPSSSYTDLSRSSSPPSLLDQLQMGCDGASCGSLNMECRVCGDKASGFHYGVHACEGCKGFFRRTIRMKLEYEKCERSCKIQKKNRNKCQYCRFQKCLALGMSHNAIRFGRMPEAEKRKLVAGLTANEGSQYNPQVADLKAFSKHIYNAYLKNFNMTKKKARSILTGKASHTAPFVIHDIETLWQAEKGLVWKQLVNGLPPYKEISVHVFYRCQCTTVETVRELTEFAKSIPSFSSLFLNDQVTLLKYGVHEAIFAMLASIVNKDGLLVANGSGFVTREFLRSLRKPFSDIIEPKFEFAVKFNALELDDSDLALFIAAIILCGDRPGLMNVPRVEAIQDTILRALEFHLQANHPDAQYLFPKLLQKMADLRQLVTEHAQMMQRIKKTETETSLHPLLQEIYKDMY
# In short: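 HepG2 cells transiently transfected with GAL4-UAS multiplexed reporter units driven by exogenous chimeric NR-GAL4 proteins; 24 h compound exposure. Reporter mRNA measured by RT-PCR, 6-FAM primer extension, HpaI digestion and capillary electrophoresis; gain of signal fitted relative to DMSO.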
# [8] = target: Peroxisome proliferator-activated receptor gamma (Homo sapiens) (UniProt P37231); assay: ATG_PPARg_TRANS: Attagene TRANS-FACTORIAL HepG2 Assay for human Peroxisome Proliferator-activated Receptor-gamma (PPARg) (AID 2283007; active = hit-call score of the fitted dose curve at least 0.9, where 1 is the maximum)
# Sequence of Peroxisome proliferator-activated receptor gamma (Homo sapiens) (P37231 whole entry, looked up, the tested form may be a part): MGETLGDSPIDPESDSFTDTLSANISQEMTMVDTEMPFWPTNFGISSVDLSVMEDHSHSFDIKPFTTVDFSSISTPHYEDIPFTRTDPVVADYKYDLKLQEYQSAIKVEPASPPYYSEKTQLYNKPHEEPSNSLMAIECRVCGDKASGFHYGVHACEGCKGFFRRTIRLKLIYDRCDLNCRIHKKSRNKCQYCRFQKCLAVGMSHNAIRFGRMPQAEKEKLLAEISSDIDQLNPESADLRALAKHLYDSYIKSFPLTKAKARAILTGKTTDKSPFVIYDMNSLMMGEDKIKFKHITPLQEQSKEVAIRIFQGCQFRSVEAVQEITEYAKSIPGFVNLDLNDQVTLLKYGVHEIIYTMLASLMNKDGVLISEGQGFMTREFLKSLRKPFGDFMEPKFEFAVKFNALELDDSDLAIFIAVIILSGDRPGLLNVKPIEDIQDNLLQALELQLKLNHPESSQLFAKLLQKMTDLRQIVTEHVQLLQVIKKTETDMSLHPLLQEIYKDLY
# In short: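 A TRANS-format multiplexed reporter assay measures activity of an exogenous chimeric NR-Gal4 protein in HepG2 cells. After 24 h of chemical exposure, reporter transcripts are amplified, fluorescently labelled and sized by capillary electrophoresis, with gain of signal scored against DMSO.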
# [9] = target: Nuclear receptor subfamily 1 group I member 2 (Homo sapiens) (UniProt O75469); assay: ATG_PXR_TRANS: Attagene TRANS-FACTORIAL HepG2 Assay for human Pregnane X Receptor (PXR) (AID 2283008; active = hit-call score of the fitted dose curve at least 0.9, where 1 is the maximum)
# Sequence of Nuclear receptor subfamily 1 group I member 2 (Homo sapiens) (O75469 whole entry, looked up, the tested form may be a part): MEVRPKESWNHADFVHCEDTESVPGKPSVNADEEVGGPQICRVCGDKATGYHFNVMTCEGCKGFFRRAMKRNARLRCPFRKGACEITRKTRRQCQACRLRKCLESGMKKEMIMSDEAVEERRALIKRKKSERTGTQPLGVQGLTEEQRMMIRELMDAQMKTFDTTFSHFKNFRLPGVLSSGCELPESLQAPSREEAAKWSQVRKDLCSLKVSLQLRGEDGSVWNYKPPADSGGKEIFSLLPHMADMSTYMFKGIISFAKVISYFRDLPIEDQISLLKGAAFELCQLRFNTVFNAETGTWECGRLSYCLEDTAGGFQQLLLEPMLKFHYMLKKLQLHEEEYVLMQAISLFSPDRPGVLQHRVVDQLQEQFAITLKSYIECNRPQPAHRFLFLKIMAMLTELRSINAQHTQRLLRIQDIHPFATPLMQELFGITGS
# In short: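 Transactivation by exogenous PXR–GAL4 fusion measured as reporter transcript induction after 24 h compound treatment of transfected human HepG2 cells. Read-out via RT-PCR and capillary electrophoresis of labelled fragments, fitted upward relative to DMSO.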
# [10] = target: human RAR-related Orphan Receptor beta (RORb), RORB (gene 6096) (UniProt Q92753); assay: ATG_RORb_TRANS: Attagene TRANS-FACTORIAL HepG2 Assay for human RAR-related Orphan Receptor beta (RORb) (AID 2283010; active = hit-call score of the fitted dose curve at least 0.9, where 1 is the maximum)
# Sequence of human RAR-related Orphan Receptor beta (RORb), RORB (gene 6096) (Q92753 whole entry, looked up, the tested form may be a part): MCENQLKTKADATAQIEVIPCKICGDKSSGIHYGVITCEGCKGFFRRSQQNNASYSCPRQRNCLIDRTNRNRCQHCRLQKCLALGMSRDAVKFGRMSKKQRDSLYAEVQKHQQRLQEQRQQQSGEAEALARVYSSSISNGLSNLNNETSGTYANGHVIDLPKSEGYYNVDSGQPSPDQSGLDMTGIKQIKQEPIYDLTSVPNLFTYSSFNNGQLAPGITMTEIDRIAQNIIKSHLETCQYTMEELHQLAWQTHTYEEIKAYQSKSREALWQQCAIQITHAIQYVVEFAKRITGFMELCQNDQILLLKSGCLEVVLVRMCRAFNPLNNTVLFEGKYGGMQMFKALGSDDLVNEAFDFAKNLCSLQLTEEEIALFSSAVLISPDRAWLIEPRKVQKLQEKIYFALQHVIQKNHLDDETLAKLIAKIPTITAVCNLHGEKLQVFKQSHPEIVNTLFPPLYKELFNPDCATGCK
# In short: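 Multiplexed transcription-factor reporter assay: HepG2 cells transiently carrying NR-Gal4/GAL4-UAS constructs, 24 h treatment, mRNA quantified by RT-PCR plus capillary electrophoresis fluorescence; activity scored as induction over DMSO.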
# [11] = BSK_3C_TissueFactor: BioMAP Diversity Plus: 3C Assay for Tissue Factor Biomarker Activity (AID 2282997); conditions: BioMAP 3C HUVEC, tissue factor biomarker readout; actives raise or lower the signal
# In short: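 In this endothelial system, HUVEC are treated for 24 h and Tissue Factor is assessed by ELISA, normalised to DMSO.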
# [12] = BSK_3C_uPAR: BioMAP Diversity Plus: 3C Assay for Urokinase-type plasminogen activator receptor (uPAR) Biomarker Activity (AID 2282998); conditions: BioMAP 3C HUVEC, uPAR biomarker ELISA; actives raise or lower the signal
# In short: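 Readout: ELISA for surface uPAR. System: human umbilical vein endothelial primary cells, 24 h after chemical exposure. Analysis: bidirectional fit, DMSO baseline.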
# [13] = BSK_3C_VCAM1: BioMAP Diversity Plus: 3C Assay for Vascular cell adhesion molecule 1 (VCAM1) Biomarker Activity (AID 2282999); conditions: BioMAP 3C HUVEC, VCAM1 ELISA, cytokine-stimulated; actives raise or lower the signal
# In short: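 HUVEC primary cells, 24 h compound exposure; VCAM-1 by ELISA; gain/loss of signal fitted bidirectionally vs DMSO baseline.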
# [14] = BSK_4H_Eotaxin3: BioMAP Diversity Plus: 4H Assay for Eotaxin 3 Biomarker Activity (AID 2283000); conditions: primary human endothelial cells (HUVEC); actives raise or lower the signal;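 note: CCL26 protein level quantified by ELISA in parallel with SRB cytotoxicity check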
# In short: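 ELISA quantitation of CCL26 (Eotaxin-3) protein from chemically dosed human vascular endothelial cells at 24 h; increases and decreases both scored relative to DMSO-treated baseline.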
# [15] = read-out: Intercellular Adhesion Molecule 1 (ICAM1), ICAM1 (gene 3383); assay: BSK_3C_ICAM1: BioMAP Diversity Plus: 3C Assay for Intercellular Adhesion Molecule 1 (ICAM1) Biomarker Activity (AID 2283003); conditions: primary human endothelial cells (HUVEC); actives raise or lower the signal
# In short: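 Using DMSO as baseline, bidirectional curve fitting was applied to ICAM-1 ELISA signals from HUVEC in the 3C system, measured 24 h after compound addition.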
# [16] = target: Retinoic acid receptor alpha (Homo sapiens) (UniProt P10276); assay: ATG_RARa_TRANS: Attagene TRANS-FACTORIAL HepG2 Assay for human Retinoic Acid Receptor alpha (RARa) (AID 2283005; active = hit-call score of the fitted dose curve at least 0.9, where 1 is the maximum)
# Sequence of Retinoic acid receptor alpha (Homo sapiens) (P10276 whole entry, looked up, the tested form may be a part): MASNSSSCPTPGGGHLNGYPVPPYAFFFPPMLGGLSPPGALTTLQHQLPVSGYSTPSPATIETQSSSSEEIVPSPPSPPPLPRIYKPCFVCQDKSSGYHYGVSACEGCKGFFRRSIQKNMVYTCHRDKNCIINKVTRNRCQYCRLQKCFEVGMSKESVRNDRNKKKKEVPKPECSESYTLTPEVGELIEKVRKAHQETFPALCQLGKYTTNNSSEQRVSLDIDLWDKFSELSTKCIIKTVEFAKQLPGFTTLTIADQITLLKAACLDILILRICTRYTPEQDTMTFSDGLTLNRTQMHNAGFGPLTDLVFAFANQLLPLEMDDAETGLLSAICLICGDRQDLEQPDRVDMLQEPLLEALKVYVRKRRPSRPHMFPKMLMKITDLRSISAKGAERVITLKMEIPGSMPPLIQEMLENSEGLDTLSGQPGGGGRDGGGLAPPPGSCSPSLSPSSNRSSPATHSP
# In short: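 HepG2 transiently transfected with multiplex GAL4-UAS reporter units including a human RARa–GAL4 chimera; 24 h compound exposure. Reporter mRNA quantified by RT-PCR, 6-FAM labeling and capillary electrophoresis; gain of signal versus DMSO.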
# [17] = BSK_3C_Proliferation: Cell Proliferation Assessment in the BioMAP Diversity Plus: 3C Assay (AID 2283006); conditions: primary human endothelial cells (HUVEC);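 for AC50: potency may reflect either rise or fall in cell number versus DMSO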
# In short: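 Measured here: sulforhodamine B (0.1%) staining of TCA-fixed sub-confluent umbilical vein endothelial cultures 48 h post-dosing, absorbance 560 nm. DMSO served as negative control and baseline; both signal gain and loss were modelled.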
# [18] = target: human Retinoic Acid Receptor gamma (RARg), RARG (gene 5916) (UniProt P13631); assay: ATG_RARg_TRANS: Attagene TRANS-FACTORIAL HepG2 Assay for human Retinoic Acid Receptor gamma (RARg) (AID 2283009; active = hit-call score of the fitted dose curve at least 0.9, where 1 is the maximum)
# Sequence of human Retinoic Acid Receptor gamma (RARg), RARG (gene 5916) (P13631 whole entry, looked up, the tested form may be a part): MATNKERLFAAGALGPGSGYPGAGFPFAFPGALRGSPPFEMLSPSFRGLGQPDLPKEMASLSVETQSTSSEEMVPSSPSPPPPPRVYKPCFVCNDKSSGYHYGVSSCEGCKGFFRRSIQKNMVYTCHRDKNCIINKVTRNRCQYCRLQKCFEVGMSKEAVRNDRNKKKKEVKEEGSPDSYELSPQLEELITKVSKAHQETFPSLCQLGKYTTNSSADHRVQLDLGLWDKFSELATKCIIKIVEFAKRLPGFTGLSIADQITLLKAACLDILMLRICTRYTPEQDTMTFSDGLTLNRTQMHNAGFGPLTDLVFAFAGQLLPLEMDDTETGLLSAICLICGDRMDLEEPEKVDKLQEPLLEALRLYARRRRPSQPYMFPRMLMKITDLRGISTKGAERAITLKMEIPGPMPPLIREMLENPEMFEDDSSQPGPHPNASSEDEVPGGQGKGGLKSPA
# In short: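 Gain-of-signal relative to DMSO is reported from fluorescent capillary electrophoresis of RT-PCR reporter products. These came from HepG2 cells expressing transfected RARg-GAL4 chimeras with UAS reporters, harvested 24 h after dosing.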
# [19] = target: human Peroxisome Proliferator-activated Receptor alpha (PPARa), PPARA (gene 5465) (UniProt Q07869); assay: ATG_PPARa_TRANS: Attagene TRANS-FACTORIAL HepG2 Assay for human Peroxisome Proliferator-activated Receptor alpha (PPARa) (AID 2283001; active = hit-call score of the fitted dose curve at least 0.9, where 1 is the maximum)
# Sequence of human Peroxisome Proliferator-activated Receptor alpha (PPARa), PPARA (gene 5465) (Q07869 whole entry, looked up, the tested form may be a part): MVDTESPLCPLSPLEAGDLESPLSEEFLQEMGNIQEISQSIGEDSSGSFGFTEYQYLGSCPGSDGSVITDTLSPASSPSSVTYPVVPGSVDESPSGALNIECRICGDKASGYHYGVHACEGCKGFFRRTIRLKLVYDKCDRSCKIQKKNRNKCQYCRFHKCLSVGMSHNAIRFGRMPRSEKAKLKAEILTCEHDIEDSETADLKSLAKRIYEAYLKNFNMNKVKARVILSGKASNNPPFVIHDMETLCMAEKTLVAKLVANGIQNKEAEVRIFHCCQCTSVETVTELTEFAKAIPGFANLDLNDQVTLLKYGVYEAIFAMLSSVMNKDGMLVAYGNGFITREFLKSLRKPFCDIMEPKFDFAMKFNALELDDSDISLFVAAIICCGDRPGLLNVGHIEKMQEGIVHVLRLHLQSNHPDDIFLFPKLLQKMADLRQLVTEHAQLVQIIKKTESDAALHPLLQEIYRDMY
# In short: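 Transient HepG2 transfection, GAL4-UAS reporters, NR-Gal4 chimeras; 24 h compound exposure. Readout: reporter transcripts by RT-PCR, 6-FAM primer extension, HpaI digest, capillary electrophoresis. Positive direction vs DMSO baseline.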
# [20] = target: human Retinoic Acid Receptor beta (RARb), RARB (gene 5915) (UniProt P10826); assay: ATG_RARb_TRANS: Attagene TRANS-FACTORIAL HepG2 Assay for human Retinoic Acid Receptor beta (AID 2283004; active = hit-call score of the fitted dose curve at least 0.9, where 1 is the maximum)
# Sequence of human Retinoic Acid Receptor beta (RARb), RARB (gene 5915) (P10826 whole entry, looked up, the tested form may be a part): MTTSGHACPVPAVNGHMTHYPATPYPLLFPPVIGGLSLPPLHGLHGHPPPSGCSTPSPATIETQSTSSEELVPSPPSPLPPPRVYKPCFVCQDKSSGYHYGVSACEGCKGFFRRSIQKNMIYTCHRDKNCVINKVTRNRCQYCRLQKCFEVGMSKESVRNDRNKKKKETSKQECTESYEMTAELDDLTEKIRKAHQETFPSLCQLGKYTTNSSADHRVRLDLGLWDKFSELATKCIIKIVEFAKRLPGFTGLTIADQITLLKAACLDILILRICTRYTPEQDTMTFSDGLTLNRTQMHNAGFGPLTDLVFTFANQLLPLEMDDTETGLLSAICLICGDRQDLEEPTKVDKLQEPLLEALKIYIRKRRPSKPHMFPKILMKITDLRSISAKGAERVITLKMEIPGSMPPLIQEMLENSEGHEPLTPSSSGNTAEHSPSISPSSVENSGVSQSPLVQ
# In short: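 Fluorescent capillary-electrophoresis detection of GAL4-UAS reporter mRNA defines the endpoint, with induction over DMSO-treated wells scored as activity. Transiently transfected human hepatoma HepG2 cells expressing exogenous NR–Gal4 proteins are exposed to test chemicals for 24 h.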
smiles,measurement,setting,value
CCN(CC)C(=O)Cl,outcome,[1],inactive
same,outcome,[2],inactive
same,outcome,[3],inactive
same,outcome,[4],inactive
same,outcome,[5],inactive
same,outcome,[6],inactive
same,outcome,[7],inactive
same,outcome,[8],inactive
same,outcome,[9],inactive
same,outcome,[10],inactive
CCSC(C)CC1CC(=O)C(C(CC)=NOC/C=C/Cl)=C(O)C1 (stereo not given),outcome,[1],inactive
same,outcome,[2],inactive
same,outcome,[3],inactive
same,outcome,[5],inactive
same,outcome,[6],inactive
same,outcome,[11],inactive
same,outcome,[12],inactive
same,outcome,[13],inactive
same,outcome,[14],inactive
same,outcome,[15],inactive
same,outcome,[16],inactive
same,outcome,[17],inactive
same,AC50,[8],35.3 µM (active)
same,AC50,[9],7.44 µM (active)
same,outcome,[18],inactive
C[C@]12CC[C@H](O)CC1=CC[C@@H]1[C@@H]2CC[C@]2(C)C(=O)CC[C@@H]12,outcome,[1],inactive
same,outcome,[2],inactive
same,outcome,[3],inactive
same,outcome,[4],inactive
same,outcome,[5],inactive
same,outcome,[19],inactive
same,outcome,[20],inactive
same,outcome,[16],inactive
same,outcome,[8],inactive
same,AC50,[9],27.5 µM (active)
same,outcome,[18],inactive
CNC,outcome,[1],inactive
same,outcome,[2],inactive
same,outcome,[3],inactive
same,outcome,[4],inactive
same,outcome,[5],inactive
same,outcome,[6],inactive
same,outcome,[7],inactive
same,outcome,[10],inactive
O=C(O)Cc1ccccc1,outcome,[1],inactive
same,outcome,[2],inactive
same,outcome,[3],inactive
same,AC50,[4],25.9 µM (active)
same,outcome,[5],inactive
same,outcome,[20],inactive
same,outcome,[16],inactive
same,outcome,[8],inactive
same,outcome,[9],inactive
same,outcome,[10],inactive
C=CC(=O)N(C)C,outcome,[1],inactive
same,outcome,[2],inactive
same,outcome,[3],inactive
same,outcome,[4],inactive
same,outcome,[5],inactive
same,outcome,[6],inactive
same,outcome,[7],inactive
same,outcome,[8],inactive
same,outcome,[9],inactive
CC(=O)C=C(C)C,outcome,[1],inactive
same,outcome,[2],inactive
same,outcome,[3],inactive
same,outcome,[4],inactive
same,outcome,[5],inactive
same,outcome,[19],inactive
same,outcome,[20],inactive
same,outcome,[9],inactive
same,outcome,[18],inactive
same,outcome,[10],inactive
CC(Br)C(=O)O (stereo not given),outcome,[1],inactive
same,outcome,[2],inactive
same,outcome,[3],inactive
same,outcome,[4],inactive
same,outcome,[5],inactive
same,outcome,[6],inactive
same,outcome,[7],inactive
same,outcome,[20],inactive
same,outcome,[9],inactive
same,outcome,[18],inactive
Cc1cc(=O)[nH]o1,outcome,[1],inactive
same,outcome,[2],inactive
same,outcome,[3],inactive
same,outcome,[4],inactive
same,outcome,[5],inactive
same,outcome,[6],inactive
same,outcome,[7],inactive
same,outcome,[8],inactive
same,outcome,[9],inactive
same,outcome,[10],inactive
COc1ccccc1OC,outcome,[1],inactive
same,outcome,[2],inactive
same,outcome,[3],inactive
same,outcome,[5],inactive
same,outcome,[6],inactive
same,outcome,[19],inactive
same,outcome,[7],inactive
same,outcome,[20],inactive
same,outcome,[8],inactive
same,outcome,[9],inactive
same,outcome,[10],inactive
Cc1ccccc1C(=O)Nc1cccc(OC(C)C)c1,outcome,[1],inactive
same,outcome,[2],inactive
same,outcome,[3],inactive
same,AC50,[4],57.3 µM (active)
same,outcome,[5],inactive
same,outcome,[6],inactive
same,outcome,[7],inactive
same,AC50,[8],27.9 µM (active)
same,AC50,[9],2.62 µM (active)
N#Cc1ccccn1,outcome,[1],inactive
same,outcome,[2],inactive
same,outcome,[3],inactive
same,outcome,[4],inactive
same,outcome,[5],inactive
same,outcome,[6],inactive
same,outcome,[10],inactive
ClCC(Cl)CCl,outcome,[1],inactive
same,outcome,[2],inactive
same,outcome,[5],inactive
same,outcome,[6],inactive
same,outcome,[11],inactive
same,outcome,[12],inactive
same,outcome,[13],inactive
same,outcome,[7],inactive
same,outcome,[15],inactive
same,outcome,[20],inactive
same,outcome,[16],inactive
same,outcome,[17],inactive
same,outcome,[18],inactive
ClC(Cl)=C(Cl)C(Cl)=C(Cl)Cl,AC50,[1],163 µM (active)
same,AC50,[2],119 µM (active)
same,AC50,[5],149 µM (active)
same,AC50,[11],14.6 µM (active)
same,AC50,[12],32.4 µM (active)
same,AC50,[13],29.2 µM (active)
same,outcome,[7],inactive
same,AC50,[15],34 µM (active)
same,AC50,[17],14.3 µM (active)
same,outcome,[8],inactive
same,outcome,[9],inactive
same,outcome,[18],inactive
